Measured potencies and affinities stand elsewhere. Records with an inconclusive call do not appear. Activity calls are given as the source filed them. Unless noted, no rule for the calls is given here.
What was measured:
[1] = RMG-1 ovarian cancer cell viability loss – cherry-pick, dose response (AID 687029;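 active = signal drop whose fitted half-maximal concentration is at most twice the top valid dose, in every test run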;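 also: cells exposed to compound for 96 hours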)
[2] = IOSE-T80 viability loss, PAX8-independent line – cell-based, cherry-pick, selectivity assay for PAX8 inhibitor project, dose response (AID 687032;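 active = fitted half-maximal concentration for viability loss no higher than twice the top valid dose, in every repeat run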;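 also: cells exposed to compound for 96 h before reading; 0% = neutral control wells and -100% = 2 µM mitoxantrone kill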)
[3] = CMV-driven luciferase expression suppression in HEK293 – cell-based, luminescence, dry powder, counter-screen for Pax8 inhibitor project, dose response (AID 743020;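 active = signal-lowering compounds whose fitted half-maximal concentration is at or below twice the top tested dose in every run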;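 also: HEK293 cells stably expressing the CMV luciferase reporter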)
[4] = general cell-killing toxicity readout – plate reader, dry powder samples, cytotoxicity control for PAX8 inhibitor project, dose response (AID 743021)
[5] = IGROV1 cell killing – plate reader, dry powder samples, PAX8 inhibitor project, dose response (AID 743043);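 also: more negative means fewer viable cells or more cytotoxicity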
[6] = OVCAR-3 cell viability loss – plate reader, dry powder samples, PAX8 inhibitor project, dose response (AID 743044); conditions: max activity: at 35 µM, stronger effect = lower value unless noted
[7] = toxicity toward immortalized ovarian surface epithelium – cell-based, plate reader, dry powder samples, cytotoxicity control for PAX8 inhibitor project, dose response (AID 743045);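 also: 0% = neutral control median and -100% = positive control median; more negative values mean more cell killing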
[8] = A2780 cell killing – plate reader, dry powder samples, cytotoxicity control, dose response (AID 743046);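 also: 0% = neutral control wells and -100% = cytotoxic reference compound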
[9] = OVCAR8 cell viability loss – plate reader, dry powder samples, PAX8 project, dose response (AID 743197)

Measured: max activity

C[C@@H]1CN([C@H](C)CO)C(=O)c2cc(NS(=O)(=O)c3ccc(F)cc3)ccc2O[C@@H]1CN(C)Cc1ccc(C(F)(F)F)cc1
inactive: [1] | [2] | [3] | [4] | [5] | [6] -4.85% | [7] | [8] | [9]

C[C@H]1CCCCO[C@H](CN(C)C(=O)Nc2ccc(F)cc2)[C@@H](C)CN([C@@H](C)CO)C(=O)c2cc(NC(=O)Nc3ccc(C(F)(F)F)cc3)ccc2O1
inactive: [1] | [2] | [3] | [4] | [5] | [6] 8.44% [at 16 µM, stronger effect = lower value] | [7] | [8]

Cc1cccc(S(=O)(=O)N2CC[C@@H]3[C@H](CO)Nc4ccc(C5=CCCCC5)cc4[C@@H]32)c1
inactive: [1] | [2] | [3] | [4] | [5] | [6] 25.1% [at 1.1 µM, stronger effect = lower value] | [7] | [8] | [9]

Cc1ccc(S(=O)(=O)Nc2cccc3c2O[C@@H](CN(C)C(=O)Nc2ccc(C(F)(F)F)cc2)[C@@H](C)CN([C@H](C)CO)C3=O)cc1
inactive: [1] | [2] | [3] | [4] | [5] | [6] 25% [at 2.1 µM, stronger effect = lower value] | [7] | [8] | [9]

Cc1cccc(-c2ccc([C@H]3[C@H](CO)N4CCCCN(S(=O)(=O)c5ccccc5C)C[C@@H]34)cc2)c1
inactive: [1] | [2] | [3] | [4] | [5] | [6] -11.5% | [7] | [8] | [9]

Cc1ccc(S(=O)(=O)N(C)C[C@H]2Oc3ccc(NC(=O)Nc4ccc(C(F)(F)F)cc4)cc3CC(=O)N([C@@H](C)CO)C[C@H]2C)cc1
inactive: [1] | [2] | [3] | [4] | [5] | [6] 15.5% [at 0.26 µM, stronger effect = lower value] | [7] | [8] | [9]

C[C@@H]1CN([C@@H](C)CO)C(=O)c2cc(NS(=O)(=O)c3ccc(F)cc3)ccc2O[C@@H](C)CCCCO[C@H]1CN(C)Cc1ccc(C(F)(F)F)cc1
inactive: [1] | [2] | [3] | [4] | [5] | [6] -20.3% [at 0.26 µM, stronger effect = lower value] | [7] | [8] | [9]

C[C@@H]1CN([C@H](C)CO)C(=O)c2cc(NS(=O)(=O)c3cccs3)ccc2O[C@@H](C)CCCCO[C@H]1CN(C)Cc1ccc(C(F)(F)F)cc1
inactive: [1] | [2] | [3] | [4] | [5] | [6] -10.6% [at 16 µM, stronger effect = lower value] | [7] | [8]

C[C@@H]1CN([C@H](C)CO)C(=O)c2cc(NC(=O)Nc3ccc(F)cc3)ccc2O[C@@H](C)CCCCO[C@H]1CN(C)C(=O)Nc1ccc(F)cc1
inactive: [1] | [2] | [3] | [4] | [5] | [6] 13.6% | [7] | [8] | [9]

C[C@@H]1CCCCO[C@@H](CN(C)C(=O)C2CCCCC2)[C@H](C)CN([C@@H](C)CO)C(=O)c2cc(NS(=O)(=O)c3ccc(Cl)cc3)ccc2O1
inactive: [1] | [2] | [3] | [4] | [5] | [6] -23.1% | [7] | [8] | [9]

C[C@@H]1CN([C@H](C)CO)C(=O)c2c(c3ccccc3n2C)-c2ccccc2CO[C@@H]1CN(C)S(=O)(=O)c1ccc(C(F)(F)F)cc1
inactive: [1] | [2] | [3] | [4] | [5] | [6] -18.1% [at 16 µM, stronger effect = lower value] | [7] | [8]

C[C@H](CO)N1C[C@H](C)[C@@H](CN(C)C(=O)NC2CCCCC2)Oc2cc(C#Cc3ccc(F)cc3)ccc2S1(=O)=O
inactive: [1] | [2] | [3] | [4] | [5] | [6] 10.3% [at 2.1 µM, stronger effect = lower value] | [7] | [8] | [9]

C[C@@H]1CN([C@@H](C)CO)C(=O)c2cc(NS(=O)(=O)c3ccc(F)cc3)ccc2O[C@@H]1CN(C)Cc1ccc(C(F)(F)F)cc1
inactive: [1] | [2] | [3] | [4] | [5] | [6] -27.7% | [7] | [8]

C[C@@H]1CN([C@H](C)CO)C(=O)Cc2cc(NC(=O)Cc3ccccc3)ccc2O[C@@H]1CN(C)Cc1ccc(C(F)(F)F)cc1
inactive: [1] | [2] | [3] | [4] | [5] | [6] -9.67% [at 0.26 µM, stronger effect = lower value] | [7] | [8] | [9]

C[C@@H]1CCCCO[C@H](CN(C)Cc2ccc(Cl)c(Cl)c2)[C@H](C)CN([C@@H](C)CO)C(=O)c2cc(NC(=O)Nc3ccc(F)cc3)ccc2O1
inactive: [1] | [2] | [3] | [4] | [5] | [6] 22.7% [at 8 µM, stronger effect = lower value] | [7] | [8]

C[C@H](CO)N1C[C@H](C)[C@H](CN(C)C(=O)c2ccccc2)OCCCC[C@H](C)Oc2ccc(NC(=O)Nc3ccc(C(F)(F)F)cc3)cc2C1=O
inactive: [1] | [2] | [3] | [4] | [5] | [6] 16.6% [at 0.5 µM, stronger effect = lower value] | [7] | [8]

COc1cccc(S(=O)(=O)Nc2ccc3c(c2)[C@H]2C[C@H](CC(=O)NCc4ccccc4F)O[C@H](CO)[C@H]2O3)c1
inactive: [1] | [2] | [3] | [4] | [5] | [6] 44.6% [at 0.5 µM, stronger effect = lower value] | [7] | [8]

C[C@@H]1CN([C@@H](C)CO)C(=O)Cc2cc(NS(=O)(=O)c3ccc(F)cc3)ccc2O[C@H]1CN(C)Cc1ccc(Oc2ccccc2)cc1
inactive: [1] | [2] | [3] | [4] | [5] | [6] -22.3% [at 4.2 µM, stronger effect = lower value] | [7] | [8] | [9]

C[C@@H]1CN([C@@H](C)CO)C(=O)Cc2cc(NC(=O)c3ccncc3)ccc2O[C@@H]1CN(C)Cc1ccc(-c2ccccc2)cc1
inactive: [1] | [2] | [3] | [4] | [5] | [6] 8.74% [at 0.26 µM, stronger effect = lower value] | [7] | [8] | [9]

C[C@@H]1CCCCO[C@H](CN(C)Cc2ccccc2)[C@H](C)CN([C@H](C)CO)C(=O)c2cc(NC(=O)Nc3ccc(C(F)(F)F)cc3)ccc2O1
inactive: [1] | [2] | [3] | [4] | [5] | [6] -9.62% | [7] | [8] | [9]

C[C@H]1CN([C@@H](C)CO)S(=O)(=O)c2ccc(-c3ccc(C#N)cc3)cc2O[C@@H]1CN(C)Cc1cccc(F)c1
inactive: [1] | [2] | [3] | [4] | [5] | [6] -11.6% [at 16 µM, stronger effect = lower value] | [7] | [8]

CN1c2ccc(C#Cc3cccnc3)cc2[C@@H]2[C@@H](CCN2C(=O)Cc2cccnc2)[C@@H]1CO
inactive: [1] | [2] | [3] | [4] | [5] | [6] 17.5% [at 16 µM, stronger effect = lower value] | [7] | [8] | [9]

Cc1ccc(S(=O)(=O)N(C)C[C@@H]2OCCCC[C@H](C)Oc3ccc(NS(=O)(=O)c4ccc(F)cc4)cc3C(=O)N([C@H](C)CO)C[C@H]2C)cc1
inactive: [1] | [2] | [3] | [4] | [5] | [6] -6.55% | [7] | [8]

Cc1ccc(S(=O)(=O)N(C)C[C@@H]2OCCCC[C@H](C)Oc3ccc(NS(=O)(=O)c4cccs4)cc3C(=O)N([C@H](C)CO)C[C@H]2C)cc1
inactive: [1] | [2] | [3] | [4] | [5] | [6] 5.96% | [7] | [8]

C[C@@H]1CN([C@@H](C)CO)C(=O)c2c(c3ccccc3n2C)-c2ccccc2CO[C@H]1CN(C)S(=O)(=O)c1cccc(F)c1
inactive: [1] | [2] | [3] | [4] | [5] | [6] -19.9% [at 16 µM, stronger effect = lower value] | [7] | [8]

C[C@H]1CCCCO[C@@H](CN(C)S(=O)(=O)c2cccs2)[C@@H](C)CN([C@@H](C)CO)C(=O)c2cc(NC(=O)NC3CCCCC3)ccc2O1
inactive: [1] | [2] | [3] | [4] | [5] | [6] -5.85% [at 8 µM, stronger effect = lower value] | [7] | [8] | [9]

C[C@@H]1CCCCO[C@H](CN(C)C(=O)c2ccccc2)[C@@H](C)CN([C@@H](C)CO)C(=O)c2cc(NC(=O)Nc3ccc(C(F)(F)F)cc3)ccc2O1
inactive: [1] | [2] | [3] | [4] | [5] | [6] 20.2% [at 2.1 µM, stronger effect = lower value] | [7] | [8] | [9]

C[C@H](CO)N1C[C@H](C)[C@H](CN(C)S(=O)(=O)c2cccs2)OCCCC[C@H](C)Oc2ccc(NC(=O)NC3CCCCC3)cc2C1=O
inactive: [1] | [2] | [3] | [4] | [5] | [6] 9.21% [at 0.26 µM, stronger effect = lower value] | [7] | [8] | [9]

From PubChem BioAssay
